The record followed here is the OligoGym collection.
Further: reference of the scale not given here.

In the first experiment the target is DCTN6. The experiment is described as follows: pooled miR-30 sensor sort-seq; sequence = guide strand. As to conditions: shRNA.
TAGATCACCGTATTCTCAGGGA: the sensor-assay potency score (higher = more potent) was determined as 0.157.

As to TTTCTACACATACAACTGCTCC, the sensor-assay potency score (higher = more potent) is -0.672. As to TTTCATCAAGAAATCCAGCTGT, the sensor-assay potency score (higher = more potent) turned out to be 0.825. The same measure, in the same setting: as for TAAGAGTACATAAACACTGTGG, the figure is -0.0797; as for TAATTCTTGCTTTAGGGTGGAT, -0.47. On the same count and under the same terms, then TTAGGGTGGATCACTGTCCGAG, with -0.692; and TAGGTTTTGGTTCTGGATCTTC, with -0.00342. Still for that read-out and setting: as for TTTAGGTTGCAACAAGCCCCAA, the figure is -1.26; as for TTAAGAGTACATAAACACTGTG, -0.096. TTTCATAGTCTTCTTTAGGTGG gave a sensor-assay potency score (higher = more potent) of -0.245. TTTCACTTTCTACACATACAAC had a sensor-assay potency score (higher = more potent) of -1.58.

Another experiment has as its target DCX. Described as above. To be noted: shRNA.
As to TTGGGATTGACATTCTTGGTGT, the sensor-assay potency score (higher = more potent) turned out to be 0.0923. Turning to TAACATAGAATATAAACTGAGA, the sensor-assay potency score (higher = more potent) was -0.639. Turning to TCTAGTAGTACATATACCGCAA, the sensor-assay potency score (higher = more potent) worked out at 0.223. The sequence TTGAATGCTGCGAATCTTCAGC yielded a sensor-assay potency score (higher = more potent) of -0.1. For the sequence TACAACTGTAAGACAACTGGGA, the sensor-assay potency score (higher = more potent) stood at 0.406. The same measure, in the same setting: then TATTCATCTTGTTTTCTCCTGG, with 0.366.
